# Compound activity (PubChem BioAssay)
# An excerpt weighted towards active compounds, which were near 14% of everything screened.
# Lassa entry inh: inhibitors of Lassa virus binding or cell entry; AID 540256; hit rate 1.2% among 300,000; Potency, µM (titrated, usually from 37.9 µM), inactives show at the top dose activity change, negative = inhibition, usual class: inhibitors; Lassa virus pseudotype entry inhibition, cell reporter; calls by dose curve; tested in HEK293 cells; also: potency is read from the fitted curve at half-maximal effect; nearly all actives have a fitted effect of over 50% in size
# Pf growth 48h: inhibits P. falciparum growth in the first generation, 48 h. P. falciparum luciferase growth in erythrocytes, 48 h. Potency, µM (top dose mostly 28.7 µM), without a hit: top-dose activity change, negative = inhibition, usual class: inhibitors. hit rate 5.9% among 310,000. AID 504832; also: potency is read from the fitted curve at half-maximal effect
#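 Growth was read as firefly luciferase luminescence after a 48 h, 37 C, 5% CO2 exposure of compounds to reporter-bearing P. falciparum cultures (0.1% parasitemia, 2% hematocrit final) in Albumax-supplemented RPMI 1640.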
# HCV inh: inhibitors of hepatitis C virus infection. Huh7.5.1 HCVcc-Cre infection, luciferase reporter, 44 h. Potency, µM (highest dose often 41.8 µM), without a hit: at the highest dose activity change, negative = inhibition, actives largely listed as inhibitors. hit rate 3.4% among 340,000. AID 651820; also: potency is read from the fitted curve at half-maximal effect
#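 Cells (1,000/well) were plated 4 h before compound, then infected with HCVcc-Cre virus (~0.5 moi). After 44 h further culture, infection was read as luciferase luminescence following a 15 min substrate incubation at room temperature.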
# HCMV antiviral: human cytomegalovirus inhibition; activity change, negative = inhibition, % at 57.5 µM; HFF cells, HCMV-luciferase reporter, 72 h; stronger effect = lower value; hit rate 4.5% among 410,000; AID 1259415; in the data active = activity change below about -60%; inconclusive = no clear call, values can overlap the other calls; inactive = above about -39%
#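 Cell-based, HFFs, 1000 cells/well, 16 h 37C; cpds in DMSO + HCMV-luc, MOI 1 PFU/cell; 72 h 37C; OneGlo luminescence after 5 min RT; norm. to buffer vs Salinomycin 10uM.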
# Pf growth 96h: P. falciparum growth inhibition at 96 hour, primary screen for plastid delayed-death inhibitors | AID 504834 | Potency, µM (titrated, usually from 28.7 µM), for inactives: top-dose activity change, negative = inhibition, hits mostly inhibitors | hit rate 6.9% among 320,000 | P. falciparum luciferase reporter growth, 96 h; also: potency is read from the fitted curve at half-maximal effect
#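 Compounds incubated with erythrocytes infected by luciferase-expressing P. falciparum (2% hematocrit, 0.05% parasitemia final) for 96 hours, 37 C in 5% CO2. Growth inhibition scored as decreased luciferase luminescence.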
# Marburg entry inh: blocks Marburg virus binding to or entry into cells; Marburg virus pseudotyped entry inhibition, cell reporter; Potency, µM (top dose mostly 37.8 µM), for inactives: at the highest dose activity change, negative = inhibition, usual class: inhibitors; hit rate 1.8% among 300,000; calls by dose curve; tested in HEK293 cells; also: potency is read from the fitted curve at half-maximal effect
# The depositor's hits bear a star; ? = inconclusive; / = not tested or not shown; ! = not active in a repeat; [ ] = another dose, or the depositor's remark. Unless noted, calls follow the shape of the dose curve; as a rule, active = well fitted inhibition curve with a large enough effect; inconclusive = small, poorly fitted or top-dose-only effect, or another doubt; inactive = no such curve, though single readings can be large or run the other way. % is scaled to controls: 0 for no effect and ±100 for the full control effect.
SMILES,Lassa entry inh,Pf growth 48h,HCV inh,HCMV antiviral,Pf growth 96h,Marburg entry inh
CCOC(=O)c1c(C)[nH]c(C(=O)OCc2csc(CC(=O)Nc3ccccc3C)n2)c1C,?,9.28µM*,?,19.8,11.7µM*,?
CCc1cc2c(N3CCCCC3)ncnc2s1,1.8%,-15.9%,11.2µM*,-25.9,16.3%,-18.0%
CCCNS(=O)(=O)c1ccc(OCC(=O)N2CCN(Cc3ccccc3)CC2)cc1,18.3µM*,-12.6%,-14.2%,-37.0,?,?
COc1cc(O)c(C(CCN2CCCC2)c2ccc3c(c2)OCO3)c(OC)c1 (stereo not drawn),/,2.94µM*,-12.1%,10.6,2.94µM*,/
CC1CCN(c2nc3ccc(C(=O)N4CCN(Cc5ccccc5)CC4)cc3s2)CC1,/,/,11.2µM*,?,-17.3%,-2.5%
COc1ccc(Nc2nc(N)nc(CSc3nccc(C)n3)n2)cc1,-11.0%,15.9%,-7.5%,/,5.22µM*,?
CCC(Oc1ccccc1)C(=O)Nc1ccccc1C(=O)N1CCN(C)CC1 (stereo not drawn),-6.4%,-3.7%,/,-9.5,-4.4%,-32.4%
CN1CCN(C(=O)C2Cc3c(-c4cccc(F)c4)ccnc3O2)CC1 (stereo not drawn),/,/,/,-8.3,/,/
CCCn1c(C)cc(=O)c2cc(NC(=O)c3cnccn3)ccc21,-8.3%,30.0%,2.24µM*,-4.4,21.8%,-19.8%
CC(C)Cn1c(=O)c2c(nc3n2CCCN3CCc2ccccc2)n(C)c1=O,-20.7%,5.22µM*,10µM*,11.4,6.9%[5.75 µM],?
CCCn1c(SCC(=O)N2CC(=O)Nc3ccccc32)nc2ccccc21,-20.9%,-9.8%,-10.7%,4.4,-6.8%,-22.2%[46.1 µM]
CC(C)NC(=O)c1c2c(nc3ccccc13)CCCC2,-9.6%,8.7%,0.4%,34.9,-15.0%,6.8%
Cc1cc(Nc2nnnn2-c2ccccc2)n(-c2ccc(Cl)cc2)n1,-8.9%,4.65µM*,?,?,/,?
Fc1ccccc1CNCCC(Cc1ccccc1)c1ccc2c(c1)OCO2 (stereo not drawn),?,?,?,?,-13.8%,?
CC(C)C(=O)N1CCCC1(C)C(=O)N(C)Cc1cccc2ccccc12 (stereo not drawn),/,/,/,-11.8,/,/
Cc1nc2ccc(NC(=O)c3ccc(S(=O)(=O)N(C)c4ccccc4)cc3)cc2s1,?,?,?,-82.1*,?,?
O=Cc1c(-c2ccc(F)cc2)nc2ccccn12,12.2%,78.7%,14.4%,13.3,-21.3%,9.5%[46.1 µM]
Cc1ccc(Nc2nc(N)nc(CN3CCc4ccccc4C3)n2)cc1,23.1µM*,?,?,18.8,-1.9%,?
Cc1ccc(-c2nc(N/N=C/c3ccncc3)c3ccccc3n2)cc1,?,/,-22.9%,99.6,?,2.91µM*
O=C(CCN1C(=O)S/C(=C\c2ccccc2)C1=O)Nc1ccc(S(=O)(=O)Nc2nccs2)cc1,17.4%,-6.6%,7.0%,17.1,?,3.9%
CCN1C(=O)[C@H]2[C@H]3[C@H](O)[C@H](O)C/C(=N\OC[C@H]4O[C@H](c5ccccc5)C=C[C@@H]4Oc4ccc(OC)cc4)[C@@H]3CC[C@H]2C1=O,/,/,/,/,/,-28.3%[14.2 µM]
CC(=O)N(Cc1cc(=O)[nH]c2ccccc12)c1cccc(C)c1,1.1%,?,-16.3%,-6.0,?,9.1%
Cc1ccc2c(=O)n3c(nc2c1)C(Cc1ccc(O)cc1)NC(=O)c1cc2ccccc2cc1-3 (stereo not drawn),/,/,/,-65.5*,/,/
CCOC(=O)C1CCC(CN(Cc2ccc(Cl)cc2)S(=O)(=O)c2ccc(Br)cc2)CC1 (stereo not drawn),6.1%[46.1 µM],/,/,-1.8,/,/
O=c1[nH]c(/C=C2\C=Nc3ccccc32)c(O)n1Cc1ccccc1F,/,?,4.47µM*,-31.5,-22.1%,?
SMILES,Lassa entry inh,Pf growth 48h,HCV inh,HCMV antiviral,Pf growth 96h,Marburg entry inh
CCOC(=O)C1=CCN(S(=O)(=O)c2ccc(C)cc2)C1c1ccc(C(C)C)cc1 (stereo not drawn),/,/,/,-39.6,/,/
O=C(N/N=C/c1cc([N+](=O)[O-])ccc1O)c1cccc(NC(=O)c2cccc(Cl)c2)c1,11.5%,2.33µM*,23.5%,?,2.0%,-1.6%[46.1 µM]
COc1ccc(NC(=O)c2cc(S(=O)(=O)NCC3COc4ccccc4O3)ccc2F)cc1 (stereo not drawn),-13.6%,-16.7%,?,?,44.0%,-3.8%
N#Cc1cccc(-c2csc(N3CCC(C(N)=O)CC3)n2)c1,/,-6.5%,/,/,2.5%,/
Cc1ccc(-c2nn(-c3ccccn3)c(=O)c3ccccc23)cc1C,/,-11.5%,13.6%,0.0,-1.8%,/
Cc1ccc2[nH]c(=O)c(CN(Cc3ccco3)S(=O)(=O)c3c(C)ccc4nsnc34)cc2c1,?,-8.4%,7.08µM*!,-3.1,10.3%,?
CCOC(=O)c1cnc2ccc(C(=O)OC)cc2c1NCCc1ccc(OC)c(OC)c1,?,10.4µM*,?,-12.7,1.0%,-14.0%
COC(=O)CN1C(=O)C(O)(CC(=O)c2ccc(Cl)cc2)c2ccccc21 (stereo not drawn),/,-10.8%,5.8%,25.4,79.0%,/
COCCNC(=O)C(OC(=O)c1ccco1)c1ccc(OC)cc1 (stereo not drawn),?,/,12.8%,10.5,/,5.4%[46.1 µM]
O=C(Nc1ccc(S(=O)(=O)N2CCOCC2)cc1)c1ccco1,10.1%,-4.4%,-1.0%,69.5,52.0%,?
COc1ccc(-n2sc3c(c2=S)-c2cc(OC)ccc2NC3(C)C)cc1,-18.6%,?,?,-68.0*,?,?
CCOc1ccc2cc(C#N)c(SCC(=O)N3CCC(C)CC3)nc2c1,?,9.28µM*,?,?,28.9%,?
CCOC(=O)c1nnn(-c2nonc2N)c1CN1CCCCCC1,2.0%,26.2%,-6.2%,89.5,/,23.0%
Cc1cc(NC(=O)CCC(=O)N(Cc2ccccc2)C2(C(=O)NC3CCCCC3)CCCC2)no1,?,9.28µM*,-3.8%,?,?,?
Cc1cc(C)cc(C(O)c2ncc(-c3ccc(C(F)(F)F)cc3)[nH]2)c1 (stereo not drawn),/,/,/,-6.4,/,/
CCCCCC(=O)N1C[C@@H](n2cc(C3CC3)nn2)[C@H](O)C[C@@H]1c1ccc(C)cc1,/,/,/,-11.5,/,/
Cc1cc(NC(=O)CSCC(=O)N(c2cccc(Cl)c2)C(C(=O)NC2CCCCC2)c2ccc(O)c(O)c2)no1 (stereo not drawn),-25.0%,?,1.9%,1.9,9.28µM*,-5.8%
COc1ccccc1NC(=O)Nc1nc(CC(=O)Nc2ccc(F)cc2)cs1,9.8%,?,?,-25.0,?,-22.0%
Cn1c(=O)n(CCc2ccccc2)c(=O)c2c1nc1n2CCCN1CCc1ccccc1,?,9.28µM*,?,-3.4,/,?
O=C1c2ccccc2CC1(Cc1ccccc1)Cc1ccccc1,?,13.1µM*,2.2%,-24.9,?,-16.6%
